# CRFR2-BP ag: CRF-BP/CRF-R2 complex agonism; activation, % at 13.2 µM; hit rate 0.46% among 350,000; AID 588473; HEK293 CRF-R2/CRF-BP, calcium dye fluorescence (FLIPR); percent of saturating CRF peptide response;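 active = activation of at least 50%, plus an integration ratio under a set limit after plate pattern correction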;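 also: plate controls were neutral control wells without compound for no effect and CRF at EC100 for full effect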
# cardiac RTF act: increases calcium sensitivity of human cardiac regulated thin filaments; IANBD-labeled TnC RTF fluorescence at EC20 calcium; 0% EC20 calcium, 100% full calcium; activation, % at 7.2 µM; hit rate 0.24% among 340,000; AID 493008;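 active = activation above the mean over all tested compounds plus 3 SD, cut at about 30% in these data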;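 also: rise in fluorescence read as greater calcium sensitivity of cardiac thin filaments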
# IDE act: boosts human insulin-degrading enzyme activity in HEK cells; P14735; FAbeta-B cleavage, fluorescence polarization; 0% vehicle, 100% cell-free pure enzyme wells; activation, % at 5.96 µM; hit rate 0.073% among 340,000; AID 493087;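 active = activation above the mean of all tested compounds plus 3 SD, set per screening campaign, cut at about 17% in these data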
# Target sequence (P14735 whole entry, looked up): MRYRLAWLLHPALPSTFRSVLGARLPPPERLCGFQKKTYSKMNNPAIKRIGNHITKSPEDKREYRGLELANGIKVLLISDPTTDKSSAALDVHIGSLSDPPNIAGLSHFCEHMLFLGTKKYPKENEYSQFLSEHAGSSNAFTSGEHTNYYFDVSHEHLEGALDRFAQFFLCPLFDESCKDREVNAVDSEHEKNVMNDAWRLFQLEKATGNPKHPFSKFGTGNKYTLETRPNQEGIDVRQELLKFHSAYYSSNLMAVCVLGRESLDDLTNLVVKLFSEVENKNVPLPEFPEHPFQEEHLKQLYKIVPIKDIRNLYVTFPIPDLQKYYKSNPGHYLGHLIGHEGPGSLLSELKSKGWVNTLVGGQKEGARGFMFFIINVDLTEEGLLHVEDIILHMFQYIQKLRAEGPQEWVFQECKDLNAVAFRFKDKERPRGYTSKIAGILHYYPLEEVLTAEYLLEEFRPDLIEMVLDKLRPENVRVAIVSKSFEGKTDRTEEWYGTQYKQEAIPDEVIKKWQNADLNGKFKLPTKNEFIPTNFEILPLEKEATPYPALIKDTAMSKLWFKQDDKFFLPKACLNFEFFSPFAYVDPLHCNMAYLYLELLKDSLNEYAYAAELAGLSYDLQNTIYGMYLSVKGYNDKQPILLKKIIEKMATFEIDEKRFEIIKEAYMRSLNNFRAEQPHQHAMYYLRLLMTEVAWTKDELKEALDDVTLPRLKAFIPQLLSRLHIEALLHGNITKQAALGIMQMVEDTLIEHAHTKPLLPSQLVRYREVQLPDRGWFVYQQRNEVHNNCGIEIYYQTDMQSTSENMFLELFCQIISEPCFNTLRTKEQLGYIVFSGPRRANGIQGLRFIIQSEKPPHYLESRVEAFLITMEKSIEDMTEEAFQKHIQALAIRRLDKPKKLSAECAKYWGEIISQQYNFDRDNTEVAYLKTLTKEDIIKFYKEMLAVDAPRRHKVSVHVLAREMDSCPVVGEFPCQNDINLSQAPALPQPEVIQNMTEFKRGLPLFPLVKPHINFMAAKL
# IDE inh: cellular human IDE inhibition; P14735; HEK cells, FAbetaB cleavage, fluorescence polarization; inhibition, % at 5.59 µM; hit rate 0.41% among 320,000;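 active = percent inhibition above the average of all tested compounds plus 3 SD, set per screening campaign, cut at about 16% in these data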;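 also: IDE supplied by intact live HEK cells; FP after avidin binding of uncleaved biotin substrate so inhibition keeps polarization high; 0% = DMSO wells and 100% = 60 µM reference IDE inhibitor Ii1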
# TPT1 inhibitor: blocks Candida albicans tRNA 2'-phosphotransferase; inhibition, % at 5 µM; hit rate 0.81% among 300,000; AID 1962; recombinant caTPT1, FP RNA substrate dephosphorylation;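 active = inhibition above the mean of all tested compounds plus 3 SD, set per screening campaign, cut at about 24% in these data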;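 also: plate controls were DMSO alone for no effect and ferristatin control at 100 nM for full effect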
# Cardiac RTF inh: cardiac RTF calcium desensitization | AID 493244 | inhibition, % at 7.15 µM | hit rate 0.12% among 340,000 | IANBD-labeled cardiac RTF, Ca2+ fluorescence;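 active = inhibition above the mean inhibition of all tested compounds plus 3 SD, cut at about 17% in these data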;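 also: assay run at fixed EC70 calcium of 1.6 mM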
# IDE inh confirm: cellular human IDE inhibition, confirmation | hit rate 51% among 1,200 | inhibition, % at 5.59 µM | HEK cells, FAbetaB cleavage, fluorescence polarization | AID 435028 | shares compounds with IDE inh;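 active = mean inhibition across triplicate wells above the cutoff set by the earlier primary insulin-degrading enzyme screen, cut at about 16% in these data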;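 also: 0% = DMSO wells and 100% = 60 µM reference IDE inhibitor Ii1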
# HEK293 tox: HEK cell cytotoxicity, counter-screen for IDE inhibitors; hit rate 28% among 1,200; AID 449730; shares compounds with IDE inh; inhibition, % at 5.59 µM; HEK293 cytotoxicity, ATP luminescence; in the data active = inhibition above about 22%;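 also: 0% = vehicle wells and 100% = reference cytotoxic drug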
# RTF inh confirm: confirmation of inhibitors of cardiac thin filament calcium sensitivity. shares compounds with Cardiac RTF inh. reconstituted cardiac thin filaments, calcium sensitivity fluorescence. inhibition, % at 7.15 µM. hit rate 8% among 360; in the data active = inhibition above about 18%
# * marks the source's active call; other numbers are inactive results; . = not tested or not shown. In the library only some 1.5% were active in any assay of this set; here they are far more common.
SMILES,CRFR2-BP ag,cardiac RTF act,IDE act,IDE inh,TPT1 inhibitor,Cardiac RTF inh,RTF inh confirm,others
O=C(Nc1ccc(OC(F)(F)F)cc1)N1CCN(c2ccnc3cc(Cl)ccc23)CC1,4.1,-3.6,-32.2,36.0*,-3.3,-4.4,.,IDE inh confirm=11.8;HEK293 tox=35.5*
Cc1ccc([N+](=O)[O-])cc1S(=O)(=O)Nc1cccc(S(=O)(=O)Nc2ccccc2C(=O)O)c1,0.8,-4.0,4.0,1.9,.,-6.0,.,
O=C(COc1ccc(F)cc1Br)NCc1nnc2ccccn12,2.6,-3.1,-1.6,0.8,.,-5.3,.,
Cn1nc(N)c2c(-c3ccccc3)c(C#N)c(N)nc21,0.8,0.2,0.9,1.8,2.9,17.2*,-3.7,
N#CC(c1nc2ccccc2nc1N1CCCC1)S(=O)(=O)c1ccccc1 (stereo not given),25.5,12.3,1.8,-0.1,1.4,-30.7,.,
CCc1c(C)nc(N)c(C#N)c1-c1ccccc1,1.8,-4.4,3.4,-2.9,2.0,2.7,.,
NNC(=O)c1ccc2nc(-c3ccc(Br)cc3)cn2c1,-1.6,-0.8,0.8,-4.7,0.9,21.7*,-1.5,
Cc1ccc(Nc2nc(N)nc(CN3CCN(C)CC3)n2)cc1,-0.5,-2.1,6.7,-0.2,-2.3,18.0*,-5.9,
Cc1cc2nc(-c3ccc(SCC(=O)Nc4ccc(S(=O)(=O)N5CCCC5)cc4)nc3)[nH]c2cc1C,5.5,2.6,-4.4,16.6*,8.9,-9.4,.,IDE inh confirm=4.3;HEK293 tox=19.6
O=C(NCCN1CCCCC1)c1cc(COc2c(F)cccc2F)on1,0.9,-4.1,3.9,1.2,1.7,-16.9,.,
CC1=CC(=O)c2c(O)ccc(O)c2C1=O,.,.,.,-5.3,-20.9,.,.,
COc1ccc(CN(CCN(C)C)c2ccccn2)cc1,-2.3,-6.3,-0.6,2.9,3.4,16.3,.,
CN(C)CCNC(=O)C1CCN(S(=O)(=O)c2ccc3ccccc3c2)CC1,3.6,5.8,-1.8,2.8,-5.0,-3.2,.,
CC(=O)Oc1c(Cl)cc(Cl)cc1/C=C/c1ccc2ccccc2n1,14.6,0.0,-64.7,45.1*,6.2,-4.1,.,IDE inh confirm=68.0*;HEK293 tox=12.1
O=C1/C(=C/c2cccnc2)SC(=S)N1Cc1ccco1,-3.7,-6.7,2.6,.,.,0.8,.,
O=[N+]([O-])c1ccc(OCc2cccc(COc3ccc([N+](=O)[O-])cc3)n2)cc1,-4.9,0.6,6.6,0.1,-2.0,17.4*,-4.3,
CCOc1ccc(/C=C2/SC(=O)NC2=S)cc1,1.7,-2.7,-2.9,33.5*,-0.1,-87.0,.,IDE inh confirm=1.8;HEK293 tox=14.2
COC(=O)/C=C1/S/C(=N/N=C/c2ccc(N(C)C)cc2)NC1=O,.,.,.,-5.1,-2.6,.,.,
CC1(C)OC(C)(C)/C(=C/Nc2ccc(O)cc2)C1=O,0.2,-7.9,-4.1,-6.5,-6.1,189.8*,-1.5,
CC1(C)CC(=O)C(Sc2ccccc2)=C(O)C1,-2.7,2.3,-3.3,-1.8,-4.7,56.3*,1.1,
CC(=O)OC[C@H]1O[C@@H](O[C@H]2C[C@]3(C)C(C[C@@H](O)C4C([C@]5(C)CC[C@@H](C(C)(C)O)O5)CC[C@]43C)[C@@]3(C)CC[C@H](O)C(C)(C)C23)[C@H](O[C@@H]2O[C@@H](C)[C@H](O)[C@@H](O)[C@H]2O)[C@@H](O)[C@@H]1O (stereo not given in full),0.6,-1.8,2.3,-0.6,.,-13.1,.,
N#Cc1c(-c2ccc(Cl)cc2)c(-c2ccc(Cl)cc2)nn(CCOC(=O)CCC(=O)O)c1=O,0.0,-0.7,0.2,.,.,-11.3,.,
Cc1oc(-c2ccc(Cl)cc2)nc1CN1CCC(C(=O)NCCCN2CCCC(C)C2)CC1 (stereo not given),-0.1,0.2,2.5,-0.7,2.9,-4.3,.,
Cc1cc(C=C2C(=O)c3ccccc3C2=O)c(C)n1-c1ccc(Cl)cc1,16.7,19.9,3.4,.,.,-1.9,.,
CC(=O)Nc1ccc(NC(=O)CCCCCN2C(=O)c3ccccc3C2=O)cc1,1.4,3.1,3.1,1.9,1.8,-9.7,.,
SMILES,CRFR2-BP ag,cardiac RTF act,IDE act,IDE inh,TPT1 inhibitor,Cardiac RTF inh,RTF inh confirm,others
CCOC(=O)CNC(=O)c1c(C)nn(-c2ccccc2)c1Cl,8.4,-1.1,4.3,-1.8,3.8,17.8*,-1.9,
CC(O)c1nc2ccccc2n1CCCCOc1ccccc1 (stereo not given),-1.8,-2.2,4.1,5.0,-2.7,21.5*,-4.6,
O=C(C1CCCN(S(=O)(=O)c2cccc3nsnc23)C1)N1CCCCCC1 (stereo not given),-1.8,2.2,4.8,-5.5,4.3,17.3*,2.3,
CC(=O)Oc1ccc(C)cc1-n1nc2ccccc2n1,-1.2,0.1,4.3,-0.2,0.4,20.4*,-7.2,
O=C(C[C@H]1C/C=C\C[C@@H](Cc2ccc(F)cc2)C(=O)OC[C@H]2CCCN2C1=O)NCCO,-0.9,1.8,0.3,-1.1,.,-11.7,.,
O=C(NCC(c1cccs1)N1CCOCC1)c1ccc([N+](=O)[O-])cc1 (stereo not given),-0.6,-4.7,2.8,3.8,1.7,17.4*,-3.5,
O=C(Nc1ccc(C(F)(F)F)cc1Cl)c1ccc(Cn2cc(Br)cn2)o1,1.2,-7.8,-12.3,16.7*,1.0,0.0,.,IDE inh confirm=11.1;HEK293 tox=11.5
COc1cc2[nH]c(=O)n(C3CCCCC3)c(=O)c2cc1OC,1.5,4.1,3.6,-5.6,-1.0,1.1,.,
COc1cc(/C=N\NC(=O)c2ccc(-c3ccccc3)cc2)cc(Br)c1O,-1.4,-7.0,-9.9,21.2*,-2.3,-4.5,.,IDE inh confirm=12.1;HEK293 tox=12.8
O=C(CSc1nc2c(c(=O)[nH]1)CCC2)Nc1ccccc1Cl,-0.8,-3.2,1.6,4.9,-0.6,-1.1,.,
CCOC(=O)C1=C(C)N(Cc2ccc(C(=O)O)cc2)C(=O)NC1c1ccc([N+](=O)[O-])cc1 (stereo not given),-1.0,5.8,2.8,-3.6,1.9,17.5*,-2.0,
Cn1c(/C(C#N)=C/c2ccc(O)cc2)nc2ccccc21,0.6,1.2,-1.8,-0.5,6.3,-0.3,.,
C=CC[n+]1c(-c2ccccc2)csc1NC(C)(C)C,1.1,3.3,1.3,-5.7,-3.2,-3.5,.,
COc1ccc(OC)c(S(=O)(=O)NCC(c2ccco2)N2CCc3ccccc3C2)c1 (stereo not given),1.7,-6.5,-2.0,3.1,1.0,17.8*,-4.5,
Cc1cc(C)c2nc(/N=C(\N)NC(=O)c3ccccc3)nc(C)c2c1,1.2,0.8,5.0,16.8*,-3.7,-3.2,.,IDE inh confirm=3.6;HEK293 tox=9.8
CSc1ccc(/C=N/Nc2cccc(C(=O)O)c2)cc1,2.0,-13.7,2.3,.,.,26.0*,5.4,
